# Laboratory results reported in article PMC7819943, “Rice protein-binding microarrays: a tool to detect cis-acting elements near promoter regions in rice”.
# The full ranking holds about 35,000 sequences; the median of “fluorescence intensity (a.u.)” is about 10,000, and the highest 2% start at about 52,000. The sample as a whole holds a higher share of the highest values than the screen did.
# Molecular target: T1, OsWOX13 (Oryza sativa, UniProt Q5QMM3 1-267)
# T1 sequence: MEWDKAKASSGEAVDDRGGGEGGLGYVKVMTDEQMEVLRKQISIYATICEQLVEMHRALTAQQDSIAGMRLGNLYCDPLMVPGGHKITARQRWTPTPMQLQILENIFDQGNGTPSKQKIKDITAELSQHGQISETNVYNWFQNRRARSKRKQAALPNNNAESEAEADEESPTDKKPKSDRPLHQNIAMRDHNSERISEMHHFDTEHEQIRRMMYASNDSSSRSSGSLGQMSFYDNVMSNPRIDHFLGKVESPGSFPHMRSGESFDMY
# Assay: protein-binding microarray (RPBM); PBS, 2% BSA, 51.3 ng/ul salmon testes DNA, 50 uM zinc acetate, 200 nM TF, 25 C, 1 h; high values mean tight binding
# Details: protein: recombinant; tags: N-terminal polyhistidine and DsRed monomer fusion (pET32a); label: CyDye5-dUTP incorporated in the synthesized complementary strand; 3' TTTTT single-stranded linker to array surface; dsDNA, one strand shown
# Procedure, shortened: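 A custom Agilent array was converted to double-stranded form by primer extension with Cy5-dUTP and blocked with 2% BSA. Protein at 200 nM in PBS with 2% BSA, salmon testes DNA and 50 µM zinc acetate was applied for 1 h at 25 °C, followed by washing. The proteins were polyhistidine–DsRed N-terminal fusions of transcription factors, expressed in E. coli BL21-CodonPlus and Ni–NTA-purified. The binding signal is per-feature fluorescence intensity (arbitrary units) from an Axon 4000B scanner.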
row,Sequence,binding signal
1,TATGACAGGTGGGATTAGGTATTAATAGTGTAGTATGTAACGGAGTCACCTAGTGCAG,8510 fluorescence intensity (a.u.)
2,AAAAGAAGTTAATTATAATTAATTGTGATAAGAGGATAGACGGAGTCACCTAGTGCAG,29400 fluorescence intensity (a.u.)
3,AGAGAATTGAATTAATCCGTGTGATATATCACTAAAATTCCGGAGTCACCTAGTGCAG,5900 fluorescence intensity (a.u.)
4,CAGTGGATGATTAATATTGATTAATTATTATAATTGTTTTCGGAGTCACCTAGTGCAG,39500 fluorescence intensity (a.u.)
5,ACATCACTAATTAATGTAATTTAAGTGGCTCATTTGCTCACGGAGTCACCTAGTGCAG,31900 fluorescence intensity (a.u.)
6,ATGGGAGGTGAGATTGGGATTGGGAAATAAATGAATGGCTCGGAGTCACCTAGTGCAG,5250 fluorescence intensity (a.u.)
7,ATAATGGATTGCTTGTTCCAGCACTGAATGTGCTGCCAAGCGGAGTCACCTAGTGCAG,6550 fluorescence intensity (a.u.)
8,ATGGATTAATTAGGCTCAAAAGATTTGTCTCACTATTTCCCGGAGTCACCTAGTGCAG,13500 fluorescence intensity (a.u.)
9,ATGATGAGATTGAGGTTGATATAGATAGCTTTGATGTTGACGGAGTCACCTAGTGCAG,23200 fluorescence intensity (a.u.)
10,TTGATTAATTTGACGTCGATGCTACTAATAGTTAACCTTCCGGAGTCACCTAGTGCAG,54200 fluorescence intensity (a.u.)
11,ATACTAATTACTTAATTAGTGACCAGTGATCACTTGTGTGCGGAGTCACCTAGTGCAG,45800 fluorescence intensity (a.u.)
12,TTTGTTGATTTGTTTTGGTTGGATTGATCTGTCGCTTATACGGAGTCACCTAGTGCAG,25500 fluorescence intensity (a.u.)
13,AACCCTAGATTGATTTTGCGTGTGCTGCGTGAAGACGGCACGGAGTCACCTAGTGCAG,41400 fluorescence intensity (a.u.)
14,CCAGTGATCAATTTAGCTCCATTTCACTAGTGCAATCTGTCGGAGTCACCTAGTGCAG,9160 fluorescence intensity (a.u.)
15,TTGATTGAGATGTGACTGGAAAGGTGTGTCAGTGCAGGCACGGAGTCACCTAGTGCAG,56800 fluorescence intensity (a.u.)
16,TGAGTGATGACAGTAAGTAACTGAATCTGCTGAGTTCTGACGGAGTCACCTAGTGCAG,6590 fluorescence intensity (a.u.)
17,AATCATTTTCAGTTACAAATTAAATGGTGTTTCAATAGCTCGGAGTCACCTAGTGCAG,6090 fluorescence intensity (a.u.)
18,ATTGATTTGAATTCCAAATTTGTAATGATGTTGATCACCTCGGAGTCACCTAGTGCAG,39400 fluorescence intensity (a.u.)
19,ATTATTGACAAAAGCATCTCGATATCTTATGGATTAATATCGGAGTCACCTAGTGCAG,4720 fluorescence intensity (a.u.)
20,AACACCATACCAAAATCCAAATATACTTATATTTTACTTACGGAGTCACCTAGTGCAG,65000 fluorescence intensity (a.u.)
21,ATGTTCTTAGATTGATTAAGATTGTCAATTGATTACTCCACGGAGTCACCTAGTGCAG,60500 fluorescence intensity (a.u.)
22,GATTAATCCAATTGACTTTGATGAGGATGTGCCACTATTTCGGAGTCACCTAGTGCAG,6820 fluorescence intensity (a.u.)
23,TTTGACAAATTTGACAACTCCTCTAGCTCCCACTGCTACTCGGAGTCACCTAGTGCAG,38200 fluorescence intensity (a.u.)

row,Sequence,binding signal
1,GATGATGATGAGGAGGATGACCAGGATGGTGGAGACTGGGCGGAGTCACCTAGTGCAG,4950 fluorescence intensity (a.u.)
2,TGAAATAATTAATTAAATTATCATTAAGCCCCAAACCGAGCGGAGTCACCTAGTGCAG,57300 fluorescence intensity (a.u.)
3,CCATTTCTTGCTGATGATTGATGATGAACATTTCTAATAGCGGAGTCACCTAGTGCAG,27400 fluorescence intensity (a.u.)
4,TGTAATTTAATTTTGCCTCCACATTTCCTGACTTTGGCCACGGAGTCACCTAGTGCAG,45700 fluorescence intensity (a.u.)
5,TAGCCAATCTAATAGCTCATTCATATAATAATTACATACTCGGAGTCACCTAGTGCAG,4410 fluorescence intensity (a.u.)
6,GATATAATTGGTATTATTACTAGGTTGGTGTGATATCCTACGGAGTCACCTAGTGCAG,27400 fluorescence intensity (a.u.)
7,GAGAGACGGTTTAATCAAGGAGCAGTTGATGGGAGAGGCGCGGAGTCACCTAGTGCAG,4550 fluorescence intensity (a.u.)
8,ATGTGATTGATTCTGCTGGTGGATTCTCTCTTCGGTTTGCCGGAGTCACCTAGTGCAG,62800 fluorescence intensity (a.u.)
9,GTTAATTGATTAGCAAAAGGTACTATACATATATTCTTTTCGGAGTCACCTAGTGCAG,33800 fluorescence intensity (a.u.)
10,AGCAAAATTAACACCGCAATTTGAGCCGGTTACTTCTTTCCGGAGTCACCTAGTGCAG,4830 fluorescence intensity (a.u.)
11,TCTGATTGGTACATGCTCACCTGGTTGGCTGGTTCTTCAGCGGAGTCACCTAGTGCAG,53800 fluorescence intensity (a.u.)
12,TTATAATTGACACTACGAGAATGGGTCTTTACTGCCGGTTCGGAGTCACCTAGTGCAG,57700 fluorescence intensity (a.u.)
13,ATGCGATTGACTAATTAATTGACTGGGCTTTGGCATTGGGCGGAGTCACCTAGTGCAG,65500 fluorescence intensity (a.u.)
14,AGAGATCGATCGATTAATTAGCAACAAGCCAACGACAAGCCGGAGTCACCTAGTGCAG,4950 fluorescence intensity (a.u.)
15,GTTTGGATTGATTATTGGGACAGTGAAATTGACCATTTGACGGAGTCACCTAGTGCAG,39600 fluorescence intensity (a.u.)
16,TTTGGTTGAAATTGAAACGATGTGATGGAAAAGTTGGAAGCGGAGTCACCTAGTGCAG,5010 fluorescence intensity (a.u.)
17,TGATAATTTTAAATTAAATAAGTAAATTTCAGAAAACTATCGGAGTCACCTAGTGCAG,29700 fluorescence intensity (a.u.)
18,GTCATTTTAATTGCAAATGCTTTTATATGTTGTTTCTTTCCGGAGTCACCTAGTGCAG,6630 fluorescence intensity (a.u.)
19,AATAATTTGGTTAGTTATTGTTAAGGAGAAATTTGATTCCCGGAGTCACCTAGTGCAG,12500 fluorescence intensity (a.u.)
20,GATGTTAAGTTTTGGGCATATGATTGAATTGTCTTATATACGGAGTCACCTAGTGCAG,4180 fluorescence intensity (a.u.)
21,ATCAATTCAAATTTAAATTTTGATGAAACTCTTCGAAATCCGGAGTCACCTAGTGCAG,14400 fluorescence intensity (a.u.)
22,AAAACAGAAAATAGCCAGTCAACCAAACAGTTGTCTTGACCGGAGTCACCTAGTGCAG,6230 fluorescence intensity (a.u.)
23,ATAAAGTGATTTAATTTTAGTTAAAGTTAAACTACTTTAACGGAGTCACCTAGTGCAG,21100 fluorescence intensity (a.u.)
